Laboratory results as given in the supplement of paper PMC6378613.

Compound: Cc1ccc(-c2ccc3c(ccc4sc5c(c43)NC[C@@H](C)NC5=O)n2)cn1
Experiment: kinase activity remaining relative to vehicle control; higher = less inhibition
Description: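 In vitro radiometric kinase profiling of the MK2 inhibitor PF-3644022 at 0.1, 1 and 10 µM against a panel of kinases (MRC International Centre for Kinase Profiling, Dundee). Read-out is % kinase activity remaining relative to the vehicle control, mean of n=2.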

Sequence of UniProt Q9NQU5 (Q9NQU5 whole entry, looked up): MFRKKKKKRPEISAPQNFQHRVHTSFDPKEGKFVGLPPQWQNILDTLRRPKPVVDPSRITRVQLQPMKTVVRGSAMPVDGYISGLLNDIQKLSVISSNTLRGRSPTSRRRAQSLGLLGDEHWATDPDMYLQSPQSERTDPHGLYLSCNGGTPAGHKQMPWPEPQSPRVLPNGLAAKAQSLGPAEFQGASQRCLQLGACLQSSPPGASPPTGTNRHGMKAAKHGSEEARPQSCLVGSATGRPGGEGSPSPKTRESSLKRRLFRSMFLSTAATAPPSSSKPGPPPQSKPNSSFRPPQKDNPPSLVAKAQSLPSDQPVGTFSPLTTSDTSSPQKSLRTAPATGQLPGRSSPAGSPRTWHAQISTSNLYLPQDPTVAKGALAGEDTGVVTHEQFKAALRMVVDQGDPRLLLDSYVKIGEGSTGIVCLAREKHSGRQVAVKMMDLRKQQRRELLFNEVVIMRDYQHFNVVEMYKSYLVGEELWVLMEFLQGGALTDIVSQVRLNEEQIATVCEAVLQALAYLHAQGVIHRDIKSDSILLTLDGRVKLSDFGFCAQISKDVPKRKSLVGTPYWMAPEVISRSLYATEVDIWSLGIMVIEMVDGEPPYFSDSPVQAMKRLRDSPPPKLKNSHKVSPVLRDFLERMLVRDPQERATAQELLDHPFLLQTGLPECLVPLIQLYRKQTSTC
Sequence of UniProt O60674 (O60674 whole entry, looked up): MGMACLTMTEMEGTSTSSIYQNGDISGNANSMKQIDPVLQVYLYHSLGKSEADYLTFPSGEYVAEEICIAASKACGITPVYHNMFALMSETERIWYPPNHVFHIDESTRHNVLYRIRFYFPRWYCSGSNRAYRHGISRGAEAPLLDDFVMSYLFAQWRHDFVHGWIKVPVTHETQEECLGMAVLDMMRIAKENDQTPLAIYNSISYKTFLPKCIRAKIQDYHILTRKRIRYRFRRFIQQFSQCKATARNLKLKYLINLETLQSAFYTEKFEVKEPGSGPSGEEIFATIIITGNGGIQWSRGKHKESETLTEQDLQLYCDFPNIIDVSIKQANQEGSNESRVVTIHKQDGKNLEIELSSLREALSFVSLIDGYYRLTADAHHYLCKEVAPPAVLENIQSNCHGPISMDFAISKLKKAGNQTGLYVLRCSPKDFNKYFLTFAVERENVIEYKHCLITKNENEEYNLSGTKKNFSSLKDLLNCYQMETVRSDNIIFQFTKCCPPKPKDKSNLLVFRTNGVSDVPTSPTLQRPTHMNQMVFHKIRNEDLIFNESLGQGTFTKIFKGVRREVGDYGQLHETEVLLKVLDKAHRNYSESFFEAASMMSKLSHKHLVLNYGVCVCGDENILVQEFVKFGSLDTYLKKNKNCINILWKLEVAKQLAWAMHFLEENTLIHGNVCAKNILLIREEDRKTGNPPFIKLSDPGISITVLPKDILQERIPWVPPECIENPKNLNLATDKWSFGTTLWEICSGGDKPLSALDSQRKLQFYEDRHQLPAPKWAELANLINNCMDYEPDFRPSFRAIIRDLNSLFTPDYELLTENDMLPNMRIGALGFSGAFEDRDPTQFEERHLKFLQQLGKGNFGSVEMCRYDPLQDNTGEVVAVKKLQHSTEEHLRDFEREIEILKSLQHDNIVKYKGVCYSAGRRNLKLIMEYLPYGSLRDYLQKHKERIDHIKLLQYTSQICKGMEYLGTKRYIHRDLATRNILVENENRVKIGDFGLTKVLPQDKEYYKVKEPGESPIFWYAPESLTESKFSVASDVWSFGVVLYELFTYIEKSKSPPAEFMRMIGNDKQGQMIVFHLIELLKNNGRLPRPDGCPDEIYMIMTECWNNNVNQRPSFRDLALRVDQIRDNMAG
Sequence of UniProt Q9Y6E0 (Q9Y6E0 whole entry, looked up): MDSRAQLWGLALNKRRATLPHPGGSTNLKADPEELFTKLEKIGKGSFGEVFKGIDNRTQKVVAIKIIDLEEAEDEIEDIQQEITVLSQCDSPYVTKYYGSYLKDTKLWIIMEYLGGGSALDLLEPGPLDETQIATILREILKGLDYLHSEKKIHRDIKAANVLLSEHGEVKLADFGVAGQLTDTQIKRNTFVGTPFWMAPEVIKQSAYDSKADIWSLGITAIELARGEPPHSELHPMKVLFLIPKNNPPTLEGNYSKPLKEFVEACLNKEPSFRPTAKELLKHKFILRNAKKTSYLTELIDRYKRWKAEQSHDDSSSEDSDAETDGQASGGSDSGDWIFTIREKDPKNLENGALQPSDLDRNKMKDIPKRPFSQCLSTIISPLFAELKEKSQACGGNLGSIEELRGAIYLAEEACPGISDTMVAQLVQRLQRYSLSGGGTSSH
Sequence of UniProt Q8IW41 (Q8IW41 whole entry, looked up): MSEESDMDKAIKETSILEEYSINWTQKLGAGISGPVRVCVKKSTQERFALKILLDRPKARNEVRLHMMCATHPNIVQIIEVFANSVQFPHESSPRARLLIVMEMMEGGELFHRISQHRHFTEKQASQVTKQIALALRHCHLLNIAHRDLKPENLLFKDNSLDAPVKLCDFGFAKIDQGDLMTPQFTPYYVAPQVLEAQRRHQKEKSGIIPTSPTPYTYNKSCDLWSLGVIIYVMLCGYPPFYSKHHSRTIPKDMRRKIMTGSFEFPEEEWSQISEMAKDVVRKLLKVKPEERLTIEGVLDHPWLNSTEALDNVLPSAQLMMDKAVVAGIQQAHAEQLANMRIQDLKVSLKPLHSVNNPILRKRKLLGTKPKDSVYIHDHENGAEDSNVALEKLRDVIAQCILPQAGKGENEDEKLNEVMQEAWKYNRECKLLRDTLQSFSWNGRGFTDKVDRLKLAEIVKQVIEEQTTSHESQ
Sequence of UniProt Q9H0K1 (Q9H0K1 whole entry, looked up): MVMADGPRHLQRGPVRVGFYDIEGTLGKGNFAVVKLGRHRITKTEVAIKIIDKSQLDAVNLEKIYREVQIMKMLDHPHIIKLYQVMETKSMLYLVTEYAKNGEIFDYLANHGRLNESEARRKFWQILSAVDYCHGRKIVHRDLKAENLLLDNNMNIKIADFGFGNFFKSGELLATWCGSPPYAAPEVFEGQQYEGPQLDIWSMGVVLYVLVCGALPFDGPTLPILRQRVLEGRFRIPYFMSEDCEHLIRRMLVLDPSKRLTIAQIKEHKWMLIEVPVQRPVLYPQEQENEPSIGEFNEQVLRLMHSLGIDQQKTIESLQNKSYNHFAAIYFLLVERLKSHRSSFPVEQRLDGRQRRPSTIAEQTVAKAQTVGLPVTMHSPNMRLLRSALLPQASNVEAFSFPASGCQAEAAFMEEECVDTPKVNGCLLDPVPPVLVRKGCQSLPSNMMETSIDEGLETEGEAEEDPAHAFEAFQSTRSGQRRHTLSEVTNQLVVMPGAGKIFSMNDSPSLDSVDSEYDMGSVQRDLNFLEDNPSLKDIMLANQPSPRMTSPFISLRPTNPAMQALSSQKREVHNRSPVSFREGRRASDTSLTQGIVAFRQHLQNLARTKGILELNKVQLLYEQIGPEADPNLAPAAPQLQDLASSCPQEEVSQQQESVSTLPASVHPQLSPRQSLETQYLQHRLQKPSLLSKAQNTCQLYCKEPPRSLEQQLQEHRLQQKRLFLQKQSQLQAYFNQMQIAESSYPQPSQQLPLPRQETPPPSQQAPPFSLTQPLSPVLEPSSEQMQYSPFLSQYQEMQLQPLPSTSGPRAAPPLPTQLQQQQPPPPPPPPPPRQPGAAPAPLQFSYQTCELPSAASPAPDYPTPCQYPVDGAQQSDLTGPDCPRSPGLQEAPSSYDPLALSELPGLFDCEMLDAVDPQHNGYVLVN
Sequence of UniProt P06239 (P06239 whole entry, looked up): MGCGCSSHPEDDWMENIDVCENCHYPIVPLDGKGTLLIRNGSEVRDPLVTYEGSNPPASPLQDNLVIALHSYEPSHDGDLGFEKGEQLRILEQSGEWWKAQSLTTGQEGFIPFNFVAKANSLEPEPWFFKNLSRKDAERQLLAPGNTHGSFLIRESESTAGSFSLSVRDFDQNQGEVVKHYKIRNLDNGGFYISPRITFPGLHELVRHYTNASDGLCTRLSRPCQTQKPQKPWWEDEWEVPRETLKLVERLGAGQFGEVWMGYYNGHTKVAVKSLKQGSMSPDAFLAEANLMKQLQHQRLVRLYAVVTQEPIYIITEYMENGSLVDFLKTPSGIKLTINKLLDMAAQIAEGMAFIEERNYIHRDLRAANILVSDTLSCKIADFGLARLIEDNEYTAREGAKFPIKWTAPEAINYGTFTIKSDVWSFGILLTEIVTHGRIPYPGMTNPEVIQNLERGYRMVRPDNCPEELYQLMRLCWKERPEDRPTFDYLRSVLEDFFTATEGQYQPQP
Sequence of UniProt Q14012 (Q14012 whole entry, looked up): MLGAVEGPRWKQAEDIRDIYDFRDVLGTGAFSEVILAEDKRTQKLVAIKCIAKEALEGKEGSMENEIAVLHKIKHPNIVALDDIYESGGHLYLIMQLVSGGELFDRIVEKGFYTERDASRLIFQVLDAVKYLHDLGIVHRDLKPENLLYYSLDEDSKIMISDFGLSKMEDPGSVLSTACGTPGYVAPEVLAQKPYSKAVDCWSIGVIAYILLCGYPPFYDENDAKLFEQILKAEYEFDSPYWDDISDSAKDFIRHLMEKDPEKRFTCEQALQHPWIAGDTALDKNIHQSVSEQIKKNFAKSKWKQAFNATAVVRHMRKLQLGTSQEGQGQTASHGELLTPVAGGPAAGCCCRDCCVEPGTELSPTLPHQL

Row | Target | kinase activity remaining (inhibitor concentration 0.1 µM) | kinase activity remaining (inhibitor concentration 1 µM) | kinase activity remaining (inhibitor concentration 10 µM)
1 | MKK1 | 101% | 97% | 69%
2 | Lck (UniProt P06239) | 108% | 95% | 86%
3 | EPH-B3 | 98% | 88% | 85%
4 | MST3 (UniProt Q9Y6E0) | 118% | 109% | 108%
5 | Aurora B | 109% | 99% | 64%
6 | ROCK 2 | 112% | 96% | 95%
7 | TAK1 | 113% | 109% | 70%
8 | PKD1 (UniProt P98161) | 96% | 96% | 48%
9 | CAMK1 (UniProt Q14012) | 96% | 97% | 68%
10 | JAK2 (UniProt O60674) | 101% | 102% | 79%
11 | CAMKK beta | 107% | 87% | 28%
12 | SIK2 (UniProt Q9H0K1) | 99% | 86% | 77%
13 | PAK6 (UniProt Q9NQU5) | 117% | 106% | 116%
14 | PRAK (UniProt Q8IW41) | 126% | 67% | 24%
